Experimental data published in PubChem BioAssay (EPA / NIEHS).
Activity calls are given as the source filed them. The calls were made as follows: active = hit-call score of the fitted dose curve at least 0.9, where 1 is the maximum; inactive = score below 0.9. Peptide text beside a SMILES is read from it.

target: Transcription factor Sp1 (Homo sapiens) (UniProt P08047); assay: ATG_Sp1_CIS: Attagene CIS-FACTORIAL HepG2 Assay for human Specificity Protein 1 (Sp1) (AID 2282961); conditions: HepG2 Sp1 cis-reporter transcription, actives raise or lower the signal
Experimental: ATG_CIS is a cell-based, multiplexed-readout assay that uses HepG2, a human liver cell line, with measurements taken at 24 hours after chemical dosing in a 24-well plate.ATG_Sp1_CIS is one of 52 assay component(s) measured or calculated from the ATG_CIS assay. It is designed to make measurements of mRNA induction, a form of inducible reporter, as detected with fluorescence intensity signals by Reverse transcription polymerase chain reaction (RT-PCR) and Capillary electrophoresis technology.Data from the assay component ATG_Sp1_CIS was analyzed into 1 assay endpoint. This assay endpoint, ATG_Sp1_CIS, was analyzed with bidirectional fitting relative to DMSO as the negative control and baseline of activity. Using a type of inducible reporter, measures of mRNA for gain or loss-of-signal activity can be used to understand the reporter gene at the transcription factor-level as they relate to the gene SP1. Furthermore, this assay endpoint can be referred to as a primary readout, because this assay has produced multiple assay endpoints where this one serves a reporter gene function. To generalize the intended target to other relatable targets, this assay endpoint is annotated to the dna binding intended target family, where the subfamily is zinc finger.
Human liver HepG2 cells are transiently transfected with multiple reporter transcription units (MRTUs) in 6-well plates using FuGene 6 reagent (Roche; 3 ml FuGene/1 mg DNA). The MRTU constructs are regulated by a cis-regulating element (promoter). […] A major difference between the CIS and TRANS system is that in CIS activities of endogenous TFs are measured, whereas the TRANS assay evaluates changes in activities of exogenous, chimeric NR-Gal4 proteins. […] At the end of 24 hour incubation, total RNA was isolated using TriZol reagent (Invitrogen). The isolated RNA is then reverse-transcribed using oligo(dT) primer and Mo-MLV reverse transcriptase (Invitrogen) with DNAse I (Ambion) treatment for 30 min. The one-tenth of the produced cDNA was amplified by PCR using Taq DNA polymerase (Invitrogen) and two reporter sequence-specific primers. The PCR products were fluorescently labeled by primer extension with 6-arboxyfluorescein (6-FAM) 5'-labeled reporter sequence-specific primer (2 min at 95 C, 20 s at 68 C and 10 min at 72 C) and these products were digested with 5U of HpaI (New England Biolabs) for 2h at 37 C. The fragments were purified using Qiaquick PCR columns (Qiagen), analyzed on an ABI 3130xL genetic analyzer (Applied Biosystems) with peak positions identified by using a set of X-rhodamine (ROX)-labeled MapMarker1000 molecular weight standards (BioVentures). The raw capillary electrophoresis data was processed using Attagraph software (Attagene).

Chain of Transcription factor Sp1 (Homo sapiens) (P08047 whole entry, looked up): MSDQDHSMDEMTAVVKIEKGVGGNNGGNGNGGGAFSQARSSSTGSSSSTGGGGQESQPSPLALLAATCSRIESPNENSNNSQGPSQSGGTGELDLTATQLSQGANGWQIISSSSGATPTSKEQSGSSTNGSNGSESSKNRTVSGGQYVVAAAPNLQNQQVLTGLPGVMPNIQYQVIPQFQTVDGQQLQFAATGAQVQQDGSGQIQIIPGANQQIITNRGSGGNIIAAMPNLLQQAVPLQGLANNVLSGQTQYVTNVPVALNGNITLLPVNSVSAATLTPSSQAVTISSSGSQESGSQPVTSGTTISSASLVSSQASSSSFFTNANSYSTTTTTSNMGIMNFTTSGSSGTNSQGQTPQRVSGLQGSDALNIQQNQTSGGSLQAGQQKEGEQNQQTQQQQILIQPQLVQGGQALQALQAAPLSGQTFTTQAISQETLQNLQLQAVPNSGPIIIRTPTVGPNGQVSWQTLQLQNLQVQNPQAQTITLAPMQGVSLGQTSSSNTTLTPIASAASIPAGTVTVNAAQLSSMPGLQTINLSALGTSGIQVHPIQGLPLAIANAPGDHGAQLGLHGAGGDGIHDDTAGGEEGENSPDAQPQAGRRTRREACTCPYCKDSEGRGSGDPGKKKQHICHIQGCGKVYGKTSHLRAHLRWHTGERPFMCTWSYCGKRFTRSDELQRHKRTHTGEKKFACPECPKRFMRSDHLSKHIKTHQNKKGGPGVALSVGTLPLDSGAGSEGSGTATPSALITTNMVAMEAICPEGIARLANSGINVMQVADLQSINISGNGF

| SMILES | outcome | AC50 |
| --- | --- | --- |
| CC(=O)OC(C)c1ccccc1 (stereo not given) | inactive |  |
| CC(C)COC(=O)CC(C(=O)OCC(C)C)S(=O)(=O)O (stereo not given) | inactive |  |
| O=C(OCCc1ccccc1)c1ccccc1 | inactive |  |
| CC(CC=O)CC(C)(C)C (stereo not given) | inactive |  |
| Clc1cc(Cl)c(Cl)c(Cl)c1Cl | inactive |  |
| O=S(=O)(O)c1ccc(Nc2nc(Nc3ccc(C=Cc4ccc(Nc5nc(Nc6ccc(S(=O)(=O)O)cc6)nc(N(CCO)CCO)n5)cc4S(=O)(=O)O)c(S(=O)(=O)O)c3)nc(N(CCO)CCO)n2)cc1 | inactive |  |
| CCCCCCOc1ccc(N)cc1 | inactive |  |
| CCC1(C)C(=O)N(Cl)C(=O)N1Cl (stereo not given) | inactive |  |
| CCCCCCC=O | inactive |  |
| C=C(C)C(=O)OCCOC(=O)C(=C)C | inactive |  |
| O=C(O[C@@H]1Cc2c(O)cc(O)cc2O[C@@H]1c1cc(O)c(O)c(O)c1)c1cc(O)c(O)c(O)c1 | inactive |  |
| Cc1cc(=O)[nH]c(=O)[nH]1 | inactive |  |
| c1ccc(-c2nc3ccccc3[nH]2)cc1 | inactive |  |
| CC(=O)OCc1ccccc1 | inactive |  |
| CC1OC(=O)C(C)OC1=O (stereo not given) | inactive |  |
| CC(C)c1cccc(C(C)C)c1N | inactive |  |
| Cn1ccnc1 | inactive |  |
| C=CC(=O)OCCCCCCCCCC | inactive |  |
| COC(=O)CC(C)CCC=C(C)C (stereo not given) | inactive |  |
| CC(C)C(=O)OCCOc1ccccc1 | inactive |  |

| SMILES | outcome | AC50 |
| --- | --- | --- |
| CC(C)c1ccc2ncccc2c1 | inactive |  |
| CCOC(=O)C1=NN(c2ccc(Cl)cc2Cl)C(C)(C(=O)OCC)C1 (stereo not given) | inactive |  |
| CC(C)(CO)COC(=O)C(C)(C)CO | inactive |  |
| CCCC=C(C=O)CC | inactive |  |
| CCC[Si](OC)(OC)OC | inactive |  |
| CCCCC(C=O)CC (stereo not given) | inactive |  |
| CCCCC(CC)COS(=O)(=O)O (stereo not given) | inactive |  |
| C=C1C[C@H]2[C@@H]3C=C(C)C4=CC(=O)CC[C@]4(C)[C@H]3CC[C@]2(C)[C@@]1(OC(C)=O)C(C)=O | inactive |  |
| COC(=O)[C@H](Cc1ccccc1)NC(=O)[C@@H](N)CC(=O)O (H-Asp-Phe-OMe) | inactive |  |
| CC=CC(=O)OCC(C)C | inactive |  |
| CCCCC/C=C\C/C=C\CCCCCCCC(=O)O | inactive |  |
| CCc1cccc(CC)c1 | inactive |  |
| CCCCOCCOCCOC(C)=O | inactive |  |
| CCCCCCCCCCCC(C)=O |  | 154 µM (active) |
| CC(Cl)COP(=O)(OCC(C)Cl)OCC(C)Cl (stereo not given) | inactive |  |
| OCCCc1ccccc1 | inactive |  |
| CCN1CCCC1=O | inactive |  |
| Oc1ccc(-c2ccccc2)c(Cl)c1 | inactive |  |
| CC1CCC(=O)C1=O (stereo not given) | inactive |  |
| CC(C)(C)C1CCC(=O)CC1 | inactive |  |
